{
  "source": "paper PMC4336329",
  "about": "(PLoS ONE, 2015)",
  "note": "The campaign covered roughly 310,000 compounds. About 14,000 (4.5%) showed an effect of 50% or more. Effects have a minus sign here. What follows is part of a selection rich in strong results, with near analogues and random picks from the rest.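 Note: peak tail current of the secondary pulse compared with the same well before compound.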",
  "data": [
    {"target": "human ether-à-go-go-related gene (hERG) potassium channel (human, UniProt Q12809)", "sequence (Q12809 whole entry, looked up)": "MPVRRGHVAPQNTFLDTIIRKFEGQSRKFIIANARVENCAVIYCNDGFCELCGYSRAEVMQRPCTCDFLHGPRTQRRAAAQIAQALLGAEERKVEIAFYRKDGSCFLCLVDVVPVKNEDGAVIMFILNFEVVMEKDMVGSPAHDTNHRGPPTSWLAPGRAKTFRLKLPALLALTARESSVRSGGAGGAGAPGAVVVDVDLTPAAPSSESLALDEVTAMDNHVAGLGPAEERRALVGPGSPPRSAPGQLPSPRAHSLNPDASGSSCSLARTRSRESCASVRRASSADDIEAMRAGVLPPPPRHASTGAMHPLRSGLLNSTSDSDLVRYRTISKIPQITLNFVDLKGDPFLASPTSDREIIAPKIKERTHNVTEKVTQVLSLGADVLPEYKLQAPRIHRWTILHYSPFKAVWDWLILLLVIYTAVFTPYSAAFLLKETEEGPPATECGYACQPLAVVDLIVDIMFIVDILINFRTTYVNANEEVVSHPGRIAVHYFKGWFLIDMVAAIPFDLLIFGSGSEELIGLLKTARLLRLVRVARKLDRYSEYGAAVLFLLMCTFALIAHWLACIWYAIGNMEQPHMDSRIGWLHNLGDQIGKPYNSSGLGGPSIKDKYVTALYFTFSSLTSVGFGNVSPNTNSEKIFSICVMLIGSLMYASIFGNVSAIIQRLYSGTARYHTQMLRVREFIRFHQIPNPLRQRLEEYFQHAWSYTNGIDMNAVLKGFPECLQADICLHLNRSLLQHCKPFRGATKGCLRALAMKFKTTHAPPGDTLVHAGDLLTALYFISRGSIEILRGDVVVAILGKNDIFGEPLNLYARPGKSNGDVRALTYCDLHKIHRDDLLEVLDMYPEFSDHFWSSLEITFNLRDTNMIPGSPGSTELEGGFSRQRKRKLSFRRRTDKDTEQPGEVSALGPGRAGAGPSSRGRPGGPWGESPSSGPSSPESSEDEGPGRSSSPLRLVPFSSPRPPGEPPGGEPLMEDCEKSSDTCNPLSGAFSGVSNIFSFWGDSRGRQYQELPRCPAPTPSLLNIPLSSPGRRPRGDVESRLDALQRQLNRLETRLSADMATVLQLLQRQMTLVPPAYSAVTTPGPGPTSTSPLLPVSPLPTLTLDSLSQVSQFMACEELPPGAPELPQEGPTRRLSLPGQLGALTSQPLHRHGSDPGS", "assay": "primary screen, population patch clamp on CHO cells stably expressing hERG; higher = less effect of the substance", "units": {"hERG current change (%, negative = inhibition) at 10uM": "%"}, "values": [
      {"molecule": "O=c1c2ccccc2nc(/C=C/c2ccc(O)cc2)n1CCc1ccccc1", "hERG current change (%, negative = inhibition) at 10uM": -17.3},
      {"molecule": "CCC1=C([N+](=O)[O-])C(c2ccc3c(c2)OCO3)NC(=O)N1", "note": "(stereo not drawn)", "hERG current change (%, negative = inhibition) at 10uM": 16},
      {"molecule": "C=CCc1cc(OC)ccc1OCCOCCN1CCc2ccccc2C1.O=C(O)C(=O)O", "hERG current change (%, negative = inhibition) at 10uM": -71},
      {"molecule": "O=C(Nc1cccnc1)c1cnn2c(C(F)F)cc(C3CC3)nc12", "hERG current change (%, negative = inhibition) at 10uM": -57.6},
      {"molecule": "CCOC(=O)Nc1ccc2c(c1)N(C(=O)N(C)C)c1ccccc1CC2", "hERG current change (%, negative = inhibition) at 10uM": -6.99},
      {"molecule": "O=C1C(O)CC2c3ccccc3CC3(CCCC3)N12", "note": "(stereo not drawn)", "hERG current change (%, negative = inhibition) at 10uM": 6.83},
      {"molecule": "COc1cc(C(=O)NCCSc2ccc(Cl)cc2)cc(OC)c1OC", "hERG current change (%, negative = inhibition) at 10uM": -3.08},
      {"molecule": "CC(C)CN(C(=O)CSc1n[nH]c(-c2cccs2)n1)C1CCS(=O)(=O)C1", "note": "(stereo not drawn)", "hERG current change (%, negative = inhibition) at 10uM": -2.69},
      {"molecule": "CCCCNC(=O)CCc1nc2cccnc2n1Cc1ccccc1", "hERG current change (%, negative = inhibition) at 10uM": -51.7},
      {"molecule": "Cc1cccc(-n2ncc3c(NCc4ccccc4)ncnc32)c1", "hERG current change (%, negative = inhibition) at 10uM": 12},
      {"molecule": "COc1ccc(S(=O)(=O)N(CCN2CCOCC2)Cc2cc(OC)ccc2OC)cc1", "hERG current change (%, negative = inhibition) at 10uM": -10.7},
      {"molecule": "CCOC(=O)CC(NC(C)=O)c1ccc([N+](=O)[O-])cc1", "note": "(stereo not drawn)", "hERG current change (%, negative = inhibition) at 10uM": -1.79},
      {"molecule": "Cc1cc(OCCN2CCCC2)cc(C(C)C)c1.O=C(O)C(=O)O", "hERG current change (%, negative = inhibition) at 10uM": -0.795},
      {"molecule": "O=C(CCc1ccncc1)NC1CCCc2c1cnn2-c1cc(F)cc(F)c1", "note": "(stereo not drawn)", "hERG current change (%, negative = inhibition) at 10uM": -56.5},
      {"molecule": "COc1ccccc1Cc1noc(COc2cccc(C)c2C)n1", "hERG current change (%, negative = inhibition) at 10uM": 3.03},
      {"molecule": "C/C(=N/NC(=O)CNC(=O)Cc1ccc(Cl)cc1)c1ccco1", "hERG current change (%, negative = inhibition) at 10uM": 4.04},
      {"molecule": "CC(C)CCN1C(=O)c2ccc(C(=O)NCC3CCCO3)cc2C1=O", "note": "(stereo not drawn)", "hERG current change (%, negative = inhibition) at 10uM": -8.48},
      {"molecule": "COc1ccc(C(=O)/C=C/c2ccc(OC)c(CN3CCOCC3)c2)cc1", "hERG current change (%, negative = inhibition) at 10uM": -56.3},
      {"molecule": "COc1ccccc1OCCCn1cc(C(=O)C2CC2)c2ccccc21", "hERG current change (%, negative = inhibition) at 10uM": -2.64},
      {"molecule": "COCCNC(=S)N(CCc1c(C)[nH]c2ccc(F)cc12)Cc1cccnc1", "hERG current change (%, negative = inhibition) at 10uM": -21.5},
      {"molecule": "Cc1ccc(Nc2cc(C)c3ccc(O)cc3n2)cc1C.Cl", "hERG current change (%, negative = inhibition) at 10uM": -58.5},
      {"molecule": "O=C(c1ccc2c(c1)OCO2)N1CCc2ccccc21", "hERG current change (%, negative = inhibition) at 10uM": -2.34},
      {"molecule": "O=[N+]([O-])c1cccc(-c2ccc(C(=S)N3CCN(c4ccccc4)CC3)o2)c1", "hERG current change (%, negative = inhibition) at 10uM": 27.7},
      {"molecule": "Cc1cc(C)c(NC(=O)CSc2nnc(CN3CCOCC3)n2C)c(C)c1", "hERG current change (%, negative = inhibition) at 10uM": 13.5},
      {"molecule": "O=C(Cn1c(=O)cnc2ccccc21)Nc1cccc(S(=O)(=O)N2CCOCC2)c1", "hERG current change (%, negative = inhibition) at 10uM": -21},
      {"molecule": "O=c1c2ccccc2[nH]c(=S)n1CCN1CCCC1", "hERG current change (%, negative = inhibition) at 10uM": -19.1},
      {"molecule": "O=S(=O)(NCc1ccccn1)c1ccccc1", "hERG current change (%, negative = inhibition) at 10uM": -2.19},
      {"molecule": "O=C(Nc1cccc(Cl)c1N1CCOCC1)c1cc([N+](=O)[O-])ccc1N1CCOCC1", "hERG current change (%, negative = inhibition) at 10uM": -21.1},
      {"molecule": "CC1CCCC(C)N1C(=O)c1cc(F)c(F)cc1Cl", "note": "(stereo not drawn)", "hERG current change (%, negative = inhibition) at 10uM": 16.1},
      {"molecule": "Cn1c(CN2CCOCC2)nnc1SCC(=O)Nc1cccc(C(F)(F)F)c1", "hERG current change (%, negative = inhibition) at 10uM": -1.04},
      {"molecule": "Cc1cccc(/C=C2/Sc3ccc(C(=O)NCCCN4CCOCC4)cc3NC2=O)c1", "hERG current change (%, negative = inhibition) at 10uM": -25.3},
      {"molecule": "Cn1nc(-c2ccccc2)c(-c2nc(-c3ccc(Cl)cc3)no2)c1Cl", "hERG current change (%, negative = inhibition) at 10uM": 6.65},
      {"molecule": "COc1ccccc1OCCNC(=O)c1cc(=O)[nH]c2ccccc12", "hERG current change (%, negative = inhibition) at 10uM": -4.62},
      {"molecule": "CCOC(=O)N1CCN(CC(O)COc2ccc(C)c(C)c2)CC1.Cl", "note": "(stereo not drawn)", "hERG current change (%, negative = inhibition) at 10uM": 6.64},
      {"molecule": "CCOC(=O)C1=C(C)N(CCO)C(=O)NC1c1cccc(O)c1", "note": "(stereo not drawn)", "hERG current change (%, negative = inhibition) at 10uM": 18.8},
      {"molecule": "CS(=O)(=O)N(Cc1ccccc1)c1ccc(C(=O)NCCSCc2ccco2)cc1", "hERG current change (%, negative = inhibition) at 10uM": -18},
      {"molecule": "Cc1ccc(NC(=O)CSc2nc(=O)n(CCCN3CCOCC3)c3c2CCCC3)c(C)c1", "hERG current change (%, negative = inhibition) at 10uM": -36.7},
      {"molecule": "O=C(COC(=O)c1ccccc1O)Nc1cc([N+](=O)[O-])ccc1Cl", "hERG current change (%, negative = inhibition) at 10uM": -21.5},
      {"molecule": "CCC(C)n1c(SCc2ccc([N+](=O)[O-])cc2)nc2ccsc2c1=O", "note": "(stereo not drawn)", "hERG current change (%, negative = inhibition) at 10uM": -11.6},
      {"molecule": "O=C(NCCCN1CCOCC1)c1sc2cc([N+](=O)[O-])ccc2c1Cl", "hERG current change (%, negative = inhibition) at 10uM": -54},
      {"molecule": "COCCCNC(=O)CCNS(=O)(=O)c1ccc(C)cc1", "hERG current change (%, negative = inhibition) at 10uM": -1.45},
      {"molecule": "Cc1ccc(Cn2c(=O)n(-c3ccccc3)c(=O)c3ccc(C(=O)NCc4ccco4)cc32)cc1", "hERG current change (%, negative = inhibition) at 10uM": -10.1},
      {"molecule": "Cc1nc(C(F)(F)F)nc(Nc2ccc(Br)cc2)c1C#N", "hERG current change (%, negative = inhibition) at 10uM": 12.2},
      {"molecule": "CCOC(=O)c1c(CSc2ccc(C)cc2)n(C)c2cc(Br)c(O)c(CN(C)C)c12.Cl.O", "hERG current change (%, negative = inhibition) at 10uM": -54.9},
      {"molecule": "COc1ccc(-c2nc(CC(=O)O)cs2)cc1", "hERG current change (%, negative = inhibition) at 10uM": 6.7},
      {"molecule": "CCc1ccc(NC(=O)CCn2c(=O)oc3ccccc32)cc1", "hERG current change (%, negative = inhibition) at 10uM": -10.1},
      {"molecule": "COc1cc(C)ccc1OCCOCCOc1cccc2ccc(C)nc12.O=C(O)C(=O)O", "hERG current change (%, negative = inhibition) at 10uM": -29.3},
      {"molecule": "O=c1[nH]c2ccccc2n1C1CCN(CCCC(c2ccc(F)cc2)c2ccc(F)cc2)CC1", "hERG current change (%, negative = inhibition) at 10uM": -77.6},
      {"molecule": "Cl.OC(CNCC1COc2ccccc2O1)COc1ccc(Cl)cc1", "note": "(stereo not drawn)", "hERG current change (%, negative = inhibition) at 10uM": -56.2},
      {"molecule": "Cc1ccccc1NC(=S)N(CCCN1CCC(C)CC1)Cc1ccco1", "hERG current change (%, negative = inhibition) at 10uM": -47.9},
      {"molecule": "O=C(NCCS(=O)(=O)NCc1ccc(F)cc1)c1ccc2c(c1)OCO2", "hERG current change (%, negative = inhibition) at 10uM": -39.8},
      {"molecule": "Cc1cc(NC(=O)c2ccc3nc(-c4ccccc4)c(-c4ccccc4)nc3c2)no1", "hERG current change (%, negative = inhibition) at 10uM": 6.59},
      {"molecule": "CCOCC(=O)Nc1ccc([N+](=O)[O-])cc1C", "hERG current change (%, negative = inhibition) at 10uM": 5.75},
      {"molecule": "COc1ccc(C2Nc3ccccc3C(=O)N2Cc2ccco2)cc1CN1C(=O)c2ccccc2C1=O", "note": "(stereo not drawn)", "hERG current change (%, negative = inhibition) at 10uM": -20.7}
    ]}
  ]
}
